High-throughput results as filed in PubChem BioAssay.
KB-3-1 tox = kills parental KB-3-1 adenocarcinoma cells. KB-3-1 viability, CellTiter-Glo ATP luminescence, 72 h. Potency, µM (highest dose often 46.1 µM), most hits filed as cytotoxic. 400,000 compounds, 1.4% hits. AID 1347075; further: nearly all actives have a fitted effect of over 60% in size
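KB-3-1 parental drug-naive adenocarcinoma cells in DMEM/10% FBS, incubated 72 h at 37 C with pin-transferred compounds across a concentration series. Viability by CellTiter-Glo luminescence; concentration-response curves fitted after normalization.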
HT1080-NT tox = kills 2HG-producing HT-1080-NT fibrosarcoma cells. HT-1080-NT fibrosarcoma viability, CellTiter-Glo ATP luminescence, 48 h. Potency, µM (titrated, usually from 46.1 µM), actives largely listed as cytotoxic. 360,000 compounds, 1.6% hits. AID 686970;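 further: NT is the 2HG producing partner of a matched IDH1 knockdown line; nearly all actives have a fitted effect of over 55% in size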
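Read-out is CellTiter-Glo luminescence after 10 minutes at room temperature, following 48 hours' compound treatment of HT-1080-NT cells (750 cells/well, RPMI, 5% FBS, 37 degrees C).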
SW480 rereplic = inducers of DNA re-replication in SW480 colon cancer cells. SW480 DNA re-replication, Hoechst DNA content imaging, 48 h. Potency, µM (top dose mostly 46.1 µM), hits mostly activators. 340,000 compounds, 1.8% hits; further: nearly all actives have a fitted effect of over 55% in size
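Hoechst fluorescence of nuclei (405 nm excitation, 500-530 nm emission) measured by plate-scanning imager after 48 hr compound exposure at 37 C; re-replication scored as increased number of nuclei with elevated intensity.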
KB-V1 MDR tox = KB-V1 MDR subline cytotoxicity. KB-V1 MDR cells viability, CellTiter-Glo, 72 h. Potency, µM (titrated, usually from 46.1 µM), hits mostly cytotoxic. 400,000 compounds, 3.4% hits; further: nearly all actives have a fitted effect of over 60% in size
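Cells of the MDR subline KB-V1 are plated, dosed with compound at multiple concentrations, and incubated 72 h at 37 degrees C; CellTiter-Glo is then added and luminescence read after 10 min.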
MCF10A rerep = inducers of DNA re-replication in MCF 10A breast cells | 350,000 compounds, 2.9% hits | MCF 10A DNA re-replication, Hoechst nuclear intensity, 48 h | Potency, µM (doses to about 46.1 µM), hits mostly activators; further: nearly all actives have a fitted effect of over 50% in size
HT1080 IDH1KD tx = toxicity to HT-1080 IDH1 knockdown cells (counter line). 360,000 compounds, 2% hits. Potency, µM (top dose mostly 46.1 µM), actives largely listed as cytotoxic. HT-1080 IDH1 knockdown viability, ATP luminescence, 48 h
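HT-1080-IDH1KD cells (IDH1 knocked down), 750/well in RPMI with 5% FBS, treated with compound 48 h at 37 degrees C. Viability by CellTiter-Glo luminescence, normalised to DMSO and no-cell wells; concentration-response curves classed.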
Numbers stand for hits; i = inactive; ? = inconclusive; nt = no result shown. Rows were chosen to be rich in hits. Some 7.9% of all compounds tested hit in one or more screens of this group. The call rests on the fitted dose curve; in most records, active means well fitted curve in the direction sought with a large enough effect; inconclusive means small, poorly fitted or top-dose-only effect, or another doubt; inactive means no such curve, though single readings can be large; an effect the other way counts as inactive or inconclusive.

SMILES	KB-3-1 tox	HT1080-NT tox	SW480 rereplic	KB-V1 MDR tox	MCF10A rerep	HT1080 IDH1KD tx
COc1ccc(-c2nc(NC(=O)c3ccc(OCC(=O)Nc4ccc(F)cc4)c(OC)c3)sc2C)cc1	i	18µM	i	i	21µM	16µM
CCCn1c(C)cc(C(=O)CN2C(=O)NC3(CCCCCC3)C2=O)c1C	i	i	nt	?	nt	i
O=C(COC(=O)CCC(=O)c1ccc(F)cc1)Nc1cccc(S(=O)(=O)N2CCOCC2)c1	i	i	i	i	i	i
COCCN1Cc2cccc(C(=O)Nc3ccc(S(=O)(=O)N4CCCCC4)cc3)c2C1=O	i	i	i	i	i	i
Cc1csc(NC(=O)c2ccc(OCC3CCCO3)cc2)n1 (stereo not given)	i	i	i	13µM	i	i
COc1ccc(-c2sc3ccc(N4CCOCC4)cc3c2C#CCCO)cc1	?	23µM	i	?	?	23µM
CCN(CC)c1nc2ccccc2nc1C(C#N)C(=O)NCCc1ccccc1 (stereo not given)	i	i	?	i	18.4µM	i
COCCn1c(C)cc(C(=O)CSc2nc3ccccc3c(=O)[nH]2)c1C	i	i	i	?	i	?
CCc1c(C(=O)NCCc2ccc(OC)c(OC)c2)[nH]c(C)c1C(C)=O	i	?	i	14.6µM	i	?
CCN(CC)C(=O)c1sc2nc(-c3cccs3)cc(-c3cccs3)c2c1N	i	i	i	i	?	i
COc1ccccc1Cc1c(-c2ccc(Cl)cc2)nc2c(C)cc(Br)cn12	16.4µM	?	nt	?	nt	?
COc1ccc(OC)c(NS(=O)(=O)c2ccc3[nH]c4c(c3c2)CCCCC4)c1	?	nt	nt	16.4µM	nt	nt
O=[N+]([O-])c1cc(/C=N/OCc2c(Cl)cccc2Cl)ccc1N1CCOCC1	?	i	?	13µM	?	i
CCOc1ccc(C(=O)Nc2ccc(N3CCN(C(C)=O)CC3)cc2)cc1[N+](=O)[O-]	i	i	i	?	i	i
CC(=O)Nc1cc(O)c2nonc2c1O	2.6µM	nt	nt	?	nt	nt
CC1CCCN(S(=O)(=O)c2ccc(C(=O)Nc3nnc(-c4ccccn4)o3)cc2)C1 (stereo not given)	?	i	i	?	i	i
NC(=S)NN=Cc1c[nH]c2nccnc12	i	i	nt	i	nt	?
Cc1cccc(C(=O)NCc2nnc(SCC(=O)Nc3ccccc3F)n2-c2ccccc2)c1	i	nt	nt	i	nt	nt
Cc1nc(S(=O)(=O)N(C)c2ccccc2)c(C#N)c(C)c1Cl	?	?	9.2µM	i	?	?
N#Cc1sc2nc(-c3cccs3)cc(-c3ccccc3)c2c1N	i	i	i	i	i	i
Cc1ccc(OCCn2cc(/C=C(\C#N)C(=O)NCC3CCCO3)c3ccccc32)cc1 (stereo not given)	i	i	nt	20.6µM	i	i
CCOC(=O)c1cc2c(=O)n3cccc(C)c3nc2n(Cc2ccco2)c1=NC(=O)c1ccccc1	i	i	?	?	8.2µM	i
Cc1ccc2c(c1)c(=O)c1ccccc1n2CCCC(=O)Nc1ccc(Cl)cc1C	i	nt	nt	i	nt	nt
COc1ccccc1NC(=O)c1cn(-c2ccccc2)nc1-c1ccccc1	i	nt	nt	i	nt	nt
O=c1[nH]c(Sc2ccc([N+](=O)[O-])cc2[N+](=O)[O-])nc2ccccc12	i	i	?	?	6.51µM	?
SMILES	KB-3-1 tox	HT1080-NT tox	SW480 rereplic	KB-V1 MDR tox	MCF10A rerep	HT1080 IDH1KD tx
O=C(CSc1ccccc1)NCc1ccc(F)cc1	i	i	i	i	i	i
Oc1ccccc1C=NNC(=S)Nc1ccc(F)cc1	?	?	i	i	?	5.8µM
CCOC(=O)c1ccccc1NC(=O)COC(=O)c1ccc(OCC(=O)N2CCOCC2)c(OCC)c1	i	i	i	2.6µM	i	i
COc1ccccc1OCCNC(=O)/C=C/c1ccc([N+](=O)[O-])cc1	i	i	i	15µM	i	i
CCCN1C(=O)/C(=N\OCC(=O)NC23CC4CC(CC(C4)C2)C3)c2ccccc21	i	i	i	16µM	i	i
CC1CCc2nc(NC(=O)Nc3ccc4c(c3)OCO4)sc2C1 (stereo not given)	13µM	i	i	i	?	?
COc1ccc(/C=N/NS(=O)(=O)c2ccccc2)cc1OS(=O)(=O)c1ccc(C)cc1	i	i	?	18.4µM	?	i
Cc1cnc(NC(=O)C2CC(=O)N(c3ccc4c(c3)OCCO4)C2)s1 (stereo not given)	i	i	i	15µM	i	i
COc1ccccc1CN(Cc1cc2cc(C)ccc2[nH]c1=O)Cc1nnnn1CC1CCCO1 (stereo not given)	i	i	i	21µM	?	i
Cc1ccc(NC(=S)NC(=O)c2cncc(Br)c2)c(C)c1	i	i	i	i	i	i
O=S(=O)(c1ccccc1)c1nc(-c2ccco2)oc1NCc1ccccc1	i	i	i	i	i	?
Cc1ccccc1Nc1nc(N)nc(COC(=O)c2cccc(S(=O)(=O)NCc3ccccc3)c2)n1	i	?	i	i	?	?
CN(C)c1cc(-c2ccccc2)nc(N)n1	20.6µM	i	?	?	?	i
COc1cc(C2C(=O)c3ccccc3C2=O)ccc1O	i	i	i	i	i	i
Cc1ccc(NC(=O)CSc2nnc(-c3ccccn3)n2C)cc1	i	i	i	i	i	i
O=C(Nc1ccc(C(F)(F)F)cc1)N1CCN(c2ccnc3cc(Cl)ccc23)CC1	i	?	?	?	?	29µM
CC(C)C(=O)Nc1nnc(Cc2c[nH]c3ccccc23)s1	i	i	?	i	8.2µM	i
COc1ccc(CNC(=S)N/N=C(\C)c2ccc(OC)cc2)cc1	i	i	i	i	i	?
CC(C)C(c1nnnn1C1CCCC1)N1c2ccccc2CC1C (stereo not given)	i	i	?	15µM	?	i
N#C/C(=C\c1c(Cl)cccc1Cl)c1nc2ccccc2[nH]1	i	i	?	i	?	?
COc1ccc(C(C#N)=Cc2ccc(NC(C)=O)cc2)cc1	i	i	?	i	16µM	i
O=C(CCc1nc2ccccc2c(=O)[nH]1)Nc1nnc(SCc2ccccc2F)s1	i	i	i	i	i	i
CCCCNc1nc(=S)n(-c2ccccc2)c(C)c1C(C)=O	?	?	?	i	?	16µM
CCCc1ccc2oc(C(=O)NCCN3CCCC(O)C3)c(C)c2c1 (stereo not given)	i	?	23.1µM	i	?	23.1µM
